# The supplement of paper PMC10981050
# Where “and” joins values, the source holds several entries; their conditions need not be identical. Equal values may be shown once. Where a name gives a salt, the structure may show the parent alone.
# Key:
# Assay in all cases: cell viability relative to vehicle control; higher = less cytotoxic
# Details in all cases: 10 µM
# K562 = system: K562
# Method in brief: (§1)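 Mutant clones made by CRISPR editing and their isogenic wild-type counterparts, from four leukaemia lines, were exposed to a single 10 µM dose of each library compound for 48 h. The supernatant was then removed and CellTiter-Glo luminescence was read. Viability was reported as percent of the on-plate vehicle control.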
# MARIMO = system: MARIMO
# Method in brief: as §1
# MOLM14 = system: MOLM14
# Method in brief: as §1
# OCI-AML2 = system: OCI-AML2
# Method in brief: as §1
Structure (SMILES),cell viability (K562; SRSF2 genotype: SRSF2 P95H/wt),cell viability (K562; SRSF2 genotype: SRSF2 wt/wt) [%],cell viability (MARIMO; SRSF2 genotype: SRSF2 P95H/wt) [%],cell viability (MARIMO; SRSF2 genotype: SRSF2 wt/wt) [%],cell viability (MOLM14; SRSF2 genotype: SRSF2 P95H/wt) [%],cell viability (MOLM14; SRSF2 genotype: SRSF2 wt/wt) [%],cell viability (OCI-AML2; SRSF2 genotype: P95H/wt) [%],cell viability (OCI-AML2; SRSF2 genotype: wt/wt) [%]
CC(C)c1cc2c(c(O)c1O)[C@@]13CCCC(C)(C)[C@@H]1C[C@@H]2OC3=O [Carnosol],43.3% and 33.8%,61.7,4.39,0.77,6.11,5.25,5.94,1.96
Nc1ccc(S(=O)(=O)Nc2cncc(Cl)n2)cc1 [Sulfalozine sodium],101% and 97.3%,104,103,111,92.7,102,107,88.8
Cc1cnc(C(=O)NCCc2ccc(S(=O)(=O)NC(=O)NC3CCCCC3)cc2)cn1 [Glipizide (Glucotrol)],93.8% and 94.9%,91.6,90.9,104,94.3,92.5,96.6,97.4
CC[C@H]1OC(=O)[C@H](C)[C@@H](O[C@H]2C[C@@](C)(OC)[C@@H](O)[C@H](C)O2)[C@H](C)[C@@H](O[C@@H]2O[C@H](C)C[C@H](N(C)C)[C@H]2O)[C@](C)(O)C[C@@H](C)CN(C)[C@H](C)[C@@H](O)[C@]1(C)O [Azithromycin Dihydrate],86.8% and 80.4%,82.7,86,83.7,86.8,93.3,77.9,88
C=C(C)[C@@H]1CC[C@]2(C(=O)O)CC[C@]3(C)[C@H](CC[C@@H]4[C@@]5(C)CCC(=O)C(C)(C)[C@@H]5CC[C@]43C)[C@@H]12 [Betulonic acid],45.2% and 68%,61.4,34.2,20.9,43.6,32.2,29.6,17.1
O=C(c1ccc(Oc2ccccc2)cc1Cl)c1c[nH]c2ncnc(N[C@@H]3CC[C@@H](CO)OC3)c12,9.11% and 19%,14.3,23.1,22.1,12.6,17,13.4,16.1
CCN(CC)CCOCCOC(=O)C1(c2ccccc2)CCCC1 [Pentoxyverine Citrate],98.4% and 105%,108,92.9,104,96.4,104,112,97
CCCNC(C)C(=O)Nc1ccccc1C (stereo not given) [Prilocaine],87.8% and 85.9%,86.8,79.4,90.5,93.3,85.6,89.1,90.7
"Nc1ccccc1NC(=O)c1ccc(CNC(=O)OCc2cccnc2)cc1 [Entinostat (MS-275, SNDX-275)]",9.53% and 33.8%,26.6,22.1,25.4,1.22,1.1,0.59,4.33
Cn1c(=O)c2[nH]cnc2n(C)c1=O [Aminophylline (Truphylline)],91.1% and 89.1%,89.2,83.4,95.7,86.8,89.8,88.9,102
COC(=O)CCC(=O)CN [Methyl Aminolevulinate Hydrochloride],94.6% and 91.5%,99,92.2,94.4,95,97.2,93.9,102
CCCCNc1cc(C(=O)O)cc(S(N)(=O)=O)c1Oc1ccccc1 [Bumetanide],105% and 102%,102,96.5,108,105,101,99.9,110
C=C1CCN([C@H](C)[C@](O)(Cn2cncn2)c2ccc(F)cc2F)CC1 [Efinaconazole],86.9% and 94%,96.9,76.3,88.3,85.8,95.8,82.2,83.5
O=C1Cc2ccccc2N1 [Oxindole],96.9% and 92%,98.4,98.2,103,95,98.9,95.9,105
CCOC(=O)C1=C[C@@H](OC(CC)CC)[C@H](NC(C)=O)[C@@H](N)C1 [Oseltamivir Phosphate],103% and 105%,104,102,106,110,109,110,104
O=C(C=CC=Cc1ccccc1)CCc1ccccc1 [Alnustone],105% and 100%,91.8,92,87.5,88.1,87.4,76.6,95.6
CC12CCC(CC1=O)C2(C)C (stereo not given) [Camphor],102%,103,104,108,105,104,102,99.1
CCOC(=O)N1CCN(c2ccc(OC[C@H]3CO[C@](Cn4ccnc4)(c4ccc(Cl)cc4Cl)O3)cc2)CC1 [Elubiol],43.3% and 36.5%,41.8,29.3,28.8,39,21.1,10.3,15.9
CO/N=C(\C(=O)N[C@@H]1C(=O)N2C(C(=O)[O-])=C(C[n+]3ccn4ncccc43)CS[C@H]12)c1nsc(N)n1 [Cefozopran hydrochloride],108% and 99.3%,101,100,114,99.4,106,95.2,95.9
Nc1nc2c(ncn2[C@@H]2O[C@H](CO)[C@@H](O)[C@H]2O)c(=O)[nH]1 [Guanosine],87.3% and 93.1%,93.2,88.2,103,92.5,99.8,103,97.5
